According to PubChem BioAssay:
Active and inactive are the calls of the source. Unless noted, the rule behind the calls is not given here.

Assays:
[1] = anti-His antibody binders, primary screen, artefact control for SMM control protein annotation, biochemical, small-molecule microarray, 635 nm fluorescence (AID 1128); conditions: anti-His Alexa647 antibody binding, higher = more signal;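 note: score merges feature fluorescence with signal-to-noise for each printed compound spot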
[2] = test system: Human papillomavirus type 1a E7 protein (residues 1-88); test: HPV1a E7 small-molecule binders, primary screen, biochemical, small-molecule microarray, residues 1-88, 635 nm (AID 1129); conditions: small-molecule microarray binding, fluorescence 635 nm; higher = more signal
[3] = target: Focal adhesion kinase 1 (Homo sapiens) (UniProt Q05397); test: small-molecule microarray binders of FAK, primary screen, biochemical, 635/667 nm fluorescence, BSA, DTT (AID 1130); conditions: PTK2 binding, 635 nm fluorescence, higher = more signal;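 note: composite of spot emission at 667 nm and signal to noise over triplicate slides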
[4] = test system: Fibrinogen (Alexa647-labelled); test: fibrinogen binders on compound microarrays, profiling panel, artefact control for SMM control-protein annotation, biochemical, small-molecule microarray, 635/667 nm fluorescence (AID 1131); conditions: fibrinogen-A647 binding fluorescence, higher = more signal;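 note: z-score merges 667 nm fluorescence with per-spot signal-to-noise over triplicate slides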
[5] = target: Follistatin (Homo sapiens) (UniProt P19883); test: follistatin binders on small-molecule microarrays, primary screen, biochemical, small-molecule microarray, 635/667 nm fluorescence (AID 1132); conditions: FST binding, 635 nm fluorescence, higher = more signal
[6] = target: Fibroblast growth factor 2 (Homo sapiens) (UniProt P09038); test: FGF2 binders on small-molecule microarrays, primary screen, biochemical, small-molecule microarray, 635/667 nm fluorescence (AID 1133); conditions: small-molecule microarray binding, FGF2, fluorescence 635/667; higher = more signal
[7] = mitochondrial membrane potential change in A549 cells, profiling panel, cell-based, JC-1 fluorescence, basal, 24 h, 100 nL (AID 1138); conditions: higher = more signal;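 note: A549 lung adenocarcinoma cells under basal conditions with no added stimulus; test concentration not given here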
Lefty1 = Lefty1 binders on small-molecule microarrays, primary screen, biochemical, small-molecule microarray, 635/667 nm fluorescence (AID 1139); conditions: small-molecule microarray binding, fluorescence 635/667; higher = more signal
[8] = test system: wheat germ agglutinin (Triticum aestivum), Alexa647-labelled; test: wheat germ agglutinin binders on compound microarrays, profiling panel, artefact control for SMM control-protein annotation, biochemical, small-molecule microarray, 635/667 nm fluorescence (AID 1140); conditions: WGA-A647 binding, 635 nm fluorescence, higher = more signal;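 note: score merges 667 nm feature emission with signal to noise over triplicate slides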
[9] = target: Luciferin 4-monooxygenase (Photinus pyralis) (UniProt P08659); test: firefly luciferase enzyme inhibitors, primary screen, biochemical, luminescence, purified enzyme, 2006 set (AID 1141); conditions: SteadyGlo luminescence, 30 min, higher = more signal, called active from +8 up or from −8 down;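 note: cell-free assay with purified firefly luciferase at 100 ng per well in PBS; test concentration not given here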
[10] = test system: Wnt5a (protein binding on small-molecule microarray); test: Wnt5a binders on small-molecule microarray, primary screen, biophysical, 635/667 nm fluorescence (AID 1142); conditions: 635 nm fluorescence, higher = more signal;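 note: fluorescence read at 667 nm with signal to noise per printed feature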
[11] = cell viability in Huh7 cells, primary screen, cytotoxicity control for HCV replication inhibitor project, CellTiter-Glo luminescence, basal, 48 h (AID 1143); conditions: Huh7 HCV replicon, higher = more signal, called active from +8 up or from −8 down;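 note: Huh7 hepatoma cells carrying a hepatitis C replication reporter with no stimulus; test concentration not given here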
[12] = P. aeruginosa biofilm formation inhibitors, primary screen, PAO1 strain, BacTiter-Glo luminescence, LB-PBS (AID 1144); conditions: 12 h, higher = more signal
[13] = CREB reporter modulators without forskolin, primary screen, cell-based, PC12, CRE-LacZ reporter, unstimulated (AID 1145); conditions: no forskolin, luminescence, 4.5 h, higher = more signal, called active from +8 up or from −8 down
[14] = CREB reporter modulators under forskolin, primary screen, cell-based, PC12, CRE-LacZ reporter, forskolin-stimulated (AID 1146); conditions: luminescence, 4.5 h, higher = more signal, called active from +8 up or from −8 down;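 note: PC12 cells with 6xCRE LacZ reporter stimulated by forskolin 10 µM; beta-galactosidase reporter signal reflecting CREB driven transcription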
[15] = target: Streptavidin (Streptomyces avidinii) (UniProt P22629); test: streptavidin binders on small-molecule microarray, primary screen, artefact control for SMM compound annotation, biophysical, 635/667 nm fluorescence (AID 1147); conditions: streptavidin binding, higher = more signal;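 note: signal reflects streptavidin binding to arrayed compounds as a control protein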
[16] = small-molecule binders of probe aInhba, primary screen, biochemical, small-molecule microarray, 635/667 nm fluorescence (AID 1148); conditions: higher = more signal;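 note: score merges 667nm spot fluorescence with signal-to-noise for antibody binding to printed compounds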
Torsin-1A (Homo sapiens) [17] = target: Torsin-1A (Homo sapiens) (UniProt O14656); test: torsin A binders from cell lysate, primary screen, small-molecule microarray, wild-type, 635/667 nm (AID 1149); conditions: COS7 hTOR1A-WT lysate, 635 nm fluorescence, higher = more signal
Torsin-1A (Homo sapiens) [18] = target: Torsin-1A (Homo sapiens) (UniProt O14656); test: small-molecule binders of mutant TOR1A in lysate, primary screen, cell lysate, small-molecule microarray, COS7 lysate, 635/667 nm fluorescence (AID 1150); conditions: COS7 hTOR1A mutant lysate, 635 nm fluorescence, higher = more signal;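 note: score pools 667 nm emission and signal to noise measuring lysate protein binding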
[19] = test system: Sonic hedgehog protein (Shh); test: small-molecule binders of Shh protein, primary screen, biochemical, small-molecule microarray, 635/667 nm fluorescence (AID 1151); conditions: small-molecule microarray binding, 635 nm fluorescence; higher = more signal;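 note: Shh protein binding to compounds spotted on small-molecule microarray slides; score combines spot fluorescence intensity with signal-to-noise across triplicate slides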

Streptavidin (Streptomyces avidinii), sequence (P22629 whole entry, looked up): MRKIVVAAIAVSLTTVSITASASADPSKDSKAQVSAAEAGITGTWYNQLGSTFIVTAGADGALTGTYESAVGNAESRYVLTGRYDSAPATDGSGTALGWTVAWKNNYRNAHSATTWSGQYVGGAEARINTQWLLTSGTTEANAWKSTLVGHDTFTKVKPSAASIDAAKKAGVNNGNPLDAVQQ
Fibroblast growth factor 2 (Homo sapiens), sequence (P09038 whole entry, looked up): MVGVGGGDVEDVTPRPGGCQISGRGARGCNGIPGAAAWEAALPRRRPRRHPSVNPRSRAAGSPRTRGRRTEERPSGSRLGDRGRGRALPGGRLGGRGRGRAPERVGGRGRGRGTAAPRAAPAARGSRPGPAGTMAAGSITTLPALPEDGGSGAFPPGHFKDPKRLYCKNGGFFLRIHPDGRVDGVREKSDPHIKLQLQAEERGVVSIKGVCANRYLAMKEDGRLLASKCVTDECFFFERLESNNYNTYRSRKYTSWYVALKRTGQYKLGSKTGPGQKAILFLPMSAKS
Luciferin 4-monooxygenase (Photinus pyralis), sequence (P08659 whole entry, looked up): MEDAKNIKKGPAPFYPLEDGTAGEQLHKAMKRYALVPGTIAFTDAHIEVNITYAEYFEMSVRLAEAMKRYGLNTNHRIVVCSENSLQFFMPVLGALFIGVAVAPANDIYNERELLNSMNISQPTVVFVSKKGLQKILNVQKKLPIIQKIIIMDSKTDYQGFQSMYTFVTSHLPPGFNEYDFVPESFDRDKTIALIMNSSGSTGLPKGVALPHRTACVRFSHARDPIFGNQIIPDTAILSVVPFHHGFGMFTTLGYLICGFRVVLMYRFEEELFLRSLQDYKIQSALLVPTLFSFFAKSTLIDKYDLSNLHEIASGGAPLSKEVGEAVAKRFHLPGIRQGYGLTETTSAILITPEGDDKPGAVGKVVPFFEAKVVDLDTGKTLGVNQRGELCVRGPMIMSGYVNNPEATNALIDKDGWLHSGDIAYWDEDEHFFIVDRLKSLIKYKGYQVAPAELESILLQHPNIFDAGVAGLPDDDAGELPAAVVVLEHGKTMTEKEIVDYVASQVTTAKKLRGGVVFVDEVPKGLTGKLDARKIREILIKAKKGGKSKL
Torsin-1A (Homo sapiens), sequence (O14656 whole entry, looked up): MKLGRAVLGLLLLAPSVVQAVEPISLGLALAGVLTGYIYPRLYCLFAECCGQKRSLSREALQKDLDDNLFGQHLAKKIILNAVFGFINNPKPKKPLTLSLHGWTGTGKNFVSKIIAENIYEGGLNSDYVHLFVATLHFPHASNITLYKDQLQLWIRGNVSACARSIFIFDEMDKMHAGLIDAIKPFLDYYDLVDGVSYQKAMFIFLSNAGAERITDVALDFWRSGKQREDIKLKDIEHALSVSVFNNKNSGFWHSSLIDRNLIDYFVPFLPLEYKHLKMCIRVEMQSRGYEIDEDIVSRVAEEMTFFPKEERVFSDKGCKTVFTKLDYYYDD
Focal adhesion kinase 1 (Homo sapiens), sequence (Q05397 whole entry, looked up): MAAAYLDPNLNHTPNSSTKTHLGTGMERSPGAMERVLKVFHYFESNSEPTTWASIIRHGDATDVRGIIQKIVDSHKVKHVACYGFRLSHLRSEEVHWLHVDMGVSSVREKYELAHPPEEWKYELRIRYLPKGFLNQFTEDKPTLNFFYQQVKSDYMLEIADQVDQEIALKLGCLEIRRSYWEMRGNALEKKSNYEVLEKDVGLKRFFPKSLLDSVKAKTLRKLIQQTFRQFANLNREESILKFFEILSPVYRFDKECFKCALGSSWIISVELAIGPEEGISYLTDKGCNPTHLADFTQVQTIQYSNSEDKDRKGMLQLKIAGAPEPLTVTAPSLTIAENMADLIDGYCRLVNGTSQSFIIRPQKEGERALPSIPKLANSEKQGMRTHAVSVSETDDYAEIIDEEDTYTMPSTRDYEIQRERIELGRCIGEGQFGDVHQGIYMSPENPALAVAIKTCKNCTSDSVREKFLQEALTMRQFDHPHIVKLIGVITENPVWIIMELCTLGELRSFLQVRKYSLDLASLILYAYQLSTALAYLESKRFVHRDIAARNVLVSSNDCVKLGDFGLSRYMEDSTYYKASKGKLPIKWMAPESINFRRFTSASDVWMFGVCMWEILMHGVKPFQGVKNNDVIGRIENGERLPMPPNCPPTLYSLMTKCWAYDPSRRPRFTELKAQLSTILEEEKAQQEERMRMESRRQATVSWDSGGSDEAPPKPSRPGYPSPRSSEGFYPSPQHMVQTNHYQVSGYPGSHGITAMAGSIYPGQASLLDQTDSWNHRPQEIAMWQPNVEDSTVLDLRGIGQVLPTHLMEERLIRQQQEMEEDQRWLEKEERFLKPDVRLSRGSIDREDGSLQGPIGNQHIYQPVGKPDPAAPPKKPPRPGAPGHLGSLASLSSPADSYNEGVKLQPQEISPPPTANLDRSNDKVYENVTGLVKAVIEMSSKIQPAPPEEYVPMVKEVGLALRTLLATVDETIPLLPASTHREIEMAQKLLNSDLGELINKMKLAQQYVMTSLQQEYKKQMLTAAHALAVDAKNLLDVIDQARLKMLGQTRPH
Follistatin (Homo sapiens), sequence (P19883 whole entry, looked up): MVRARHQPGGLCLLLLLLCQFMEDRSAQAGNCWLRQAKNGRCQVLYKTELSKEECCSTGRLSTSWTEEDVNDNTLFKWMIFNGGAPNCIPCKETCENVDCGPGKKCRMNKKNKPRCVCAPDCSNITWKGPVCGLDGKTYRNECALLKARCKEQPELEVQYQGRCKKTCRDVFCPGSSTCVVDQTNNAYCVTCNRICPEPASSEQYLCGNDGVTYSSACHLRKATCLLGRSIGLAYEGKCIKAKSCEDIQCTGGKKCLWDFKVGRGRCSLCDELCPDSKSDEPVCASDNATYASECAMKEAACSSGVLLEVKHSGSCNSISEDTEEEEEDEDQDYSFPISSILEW

Compound | composite z-score [1] | composite z-score [2] | composite z-score [3] | composite z-score [4] | composite z-score [5] | composite z-score [6] | z-score [7] | composite z-score (Lefty1) | composite z-score [8] | z-score [9] | composite z-score [10] | z-score [11] | z-score [12] | z-score [13] | z-score [14] | composite z-score [15] | composite z-score [16] | composite z-score (Torsin-1A (Homo sapiens) [17]) | composite z-score (Torsin-1A (Homo sapiens) [18]) | composite z-score [19]
C=CCC(OC(C)=O)[C@@H]1[C@@H](N(Cc2cc3ccccc3o2)C(=O)Cc2ccc(F)cc2)c2cc(OCCCO)ccc2N1C(=O)Cc1ccc2ccccc2c1 (stereo not given in full) | -0.748 | -0.682 | -0.308 | 0.397 | 0.0648 | -0.408 | 1.75 | -0.0725 | -0.286 | -0.826 (inactive) | -0.314 | -0.327 (inactive) | -0.467 (inactive) | 2.08 (inactive) | 0.926 (inactive) | 0.655 | -0.0963 | -1.16 | -0.337 | 0.0162
CN1C(=O)C2C=CC(C(O)c3cccn3C)N(Nc3ccc([N+](=O)[O-])cc3[N+](=O)[O-])C2C1=O (stereo not given) | 0.421 | 0.414 | 0.0533 | -0.232 | -0.201 | 0.275 | 0.0408 | -0.583 | 0.408 | 0.679 (inactive) | 0.28 | 0.515 (inactive) | -0.255 (inactive) | 1.4 (inactive) | 1.36 (inactive) | 0.724 | 0.188 | 0.799 | 0.437 | -0.0299
C=C(/C(=C/C[C@H](OC(C)=O)c1ccc(CO)o1)c1cnc2ccccc2c1)C(C)C | 1.07 | 1.16 | 0.38 | 0.988 | 1.39 | 1.41 | -0.874 | 1.55 | 1.33 | -1.41 (inactive) | 0.473 | 0.27 (inactive) | -1.31 (inactive) | -0.671 (inactive) | 0.647 (inactive) | 1.44 | 0.0528 | 1.27 | 0.269 | 1.65
O=C1O[C@@H](c2ccccc2)[C@@H](c2ccccc2)N2[C@@H](c3ccc(O)cc3)[C@]3(C(=O)Nc4ccc(C#CCCO)cc43)[C@@H](C(=O)N3CCN(c4ncccn4)CC3)[C@H]12 | 1.56 | 1.14 | 0.165 | 0.512 | 1.37 | 1.68 | -1.25 | 0.952 | 0.0869 | 0.764 (inactive) | 0.409 | -1.28 (inactive) | -0.622 (inactive) | -0.554 (inactive) | -0.572 (inactive) | -0.704 | 0.0214 | 0.591 | 0.967 | 2.21
C#CCN(Cc1ccccc1Br)[C@H](/C=C/c1ccccc1)[C@@H](O)Cc1ccccc1 | 0.244 | -0.548 | -0.082 | -1.24 | -1.25 | -1.23 | 0.921 | -0.62 | -0.351 | -0.629 (inactive) | -0.356 | -2.2 (inactive) | -0.109 (inactive) | 2.49 (inactive) | -0.697 (inactive) | -0.385 | -0.179 | -0.622 | 0.543 | -0.866
O=C1[C@H]2C=C(I)[C@H](C[C@@H]2OCCOCCO)[C@@]12CO2 | -0.0655 | 0.747 | 0.0017 | 0.0216 | 0.697 | 0.952 | -0.43 | 0.858 | -0.12 | 0.818 (inactive) | 0.0712 | 1.05 (inactive) | -0.0471 (inactive) | 1.67 (inactive) | 0.839 (inactive) | 1.08 | -0.106 | 0.48 | -0.0946 | 0.719
CC1CC/C=C\[C@H]2OC34C=CCN(Cc5ccccc5)C(=O)[C@H]3N(C(CO)C(C)C)C(=O)[C@@H]4C2C(=O)O1 (stereo not given in full) | -0.696 | -1.03 | -0.475 | -0.798 | -0.528 | -0.81 | 1.32 | -0.722 | 0.389 | -1.15 (inactive) | -0.0818 | -0.0399 (inactive) | 1.09 (inactive) | 2.1 (inactive) | 1.43 (inactive) | -0.854 | -0.0695 | 0.505 | -0.741 | -0.0532
CCCC1(C(=O)OC)C=C2C(=C(C)C(=O)C2C)CN1 (stereo not given) | 2.81 | -0.0152 | 0.0853 | 0.892 | 0.503 | -0.343 | 0.511 | -0.451 | 0.594 | 2.26 (inactive) | 0.0439 | 0.442 (inactive) | -0.473 (inactive) | 2.3 (inactive) | 2.15 (inactive) | -0.381 | 0.0487 | 0.149 | -0.0341 | -0.552
C=C[C@@H](CO)N(Cc1ccc(OC)cc1)S(=O)(=O)c1ccc(Br)cc1 | 1.53 | 0.687 | 0.188 | -0.0952 | 0.351 | 0.965 | 0.739 | -0.327 | 0.316 | 0.356 (inactive) | -0.0447 | -3.07 (inactive) | -0.445 (inactive) | -0.104 (inactive) | -0.895 (inactive) | 0.396 | -0.154 | 1.16 | 1.13 | -0.0145
COc1ccc(C#Cc2ccc3c(c2)[C@]2(C(=O)N3)[C@H](c3ccc(O)cc3)N3[C@H](c4ccccc4)[C@H](c4ccccc4)OC(=O)[C@H]3[C@@H]2C(=O)Nc2nc3ccccc3s2)cc1 | 0.269 | 1.25 | 0.359 | 0.983 | 1.29 | 0.964 | -2.1 | 0.882 | 0.768 | -1.28 (inactive) | 0.108 | -1.62 (inactive) | -0.52 (inactive) | 0.389 (inactive) | -0.513 (inactive) | 1.02 | 0.0797 | 1.16 | 0.168 | 0.329
